Compound in this test: C#CCNC(=O)CCSSCCC(=O)NCCc1ccc(C=O)c(C=O)c1
Put plainly: lysine labeling ratio R10:1 (500 µM / 50 µM probe), SILAC-ABPP in living cells; higher = lower intrinsic lysine reactivity toward the probe, active = 2 or less. Conditions: HeLa; probe concentrations 500 vs 50 µM. The method, boiled down: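 Forward and reverse SILAC label swaps were used with living light and heavy HeLa cells in PBS at room temperature, which were given an alkyne-tagged, disulfide-linked lysine probe at 50 µM or 500 µM. R is the per-lysine filtered median high-probe/low-probe MS1 peptide ratio, with the median then taken across both swap directions. Values are limited to 20.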
UniProt Q06830, sequence (Q06830 whole entry): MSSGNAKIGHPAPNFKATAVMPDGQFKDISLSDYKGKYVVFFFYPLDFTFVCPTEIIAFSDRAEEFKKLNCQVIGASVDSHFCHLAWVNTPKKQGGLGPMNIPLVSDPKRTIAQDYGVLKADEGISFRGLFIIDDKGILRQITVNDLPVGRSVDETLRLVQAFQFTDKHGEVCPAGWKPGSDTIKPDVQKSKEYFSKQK
UniProt Q9UKX5, sequence (Q9UKX5 whole entry): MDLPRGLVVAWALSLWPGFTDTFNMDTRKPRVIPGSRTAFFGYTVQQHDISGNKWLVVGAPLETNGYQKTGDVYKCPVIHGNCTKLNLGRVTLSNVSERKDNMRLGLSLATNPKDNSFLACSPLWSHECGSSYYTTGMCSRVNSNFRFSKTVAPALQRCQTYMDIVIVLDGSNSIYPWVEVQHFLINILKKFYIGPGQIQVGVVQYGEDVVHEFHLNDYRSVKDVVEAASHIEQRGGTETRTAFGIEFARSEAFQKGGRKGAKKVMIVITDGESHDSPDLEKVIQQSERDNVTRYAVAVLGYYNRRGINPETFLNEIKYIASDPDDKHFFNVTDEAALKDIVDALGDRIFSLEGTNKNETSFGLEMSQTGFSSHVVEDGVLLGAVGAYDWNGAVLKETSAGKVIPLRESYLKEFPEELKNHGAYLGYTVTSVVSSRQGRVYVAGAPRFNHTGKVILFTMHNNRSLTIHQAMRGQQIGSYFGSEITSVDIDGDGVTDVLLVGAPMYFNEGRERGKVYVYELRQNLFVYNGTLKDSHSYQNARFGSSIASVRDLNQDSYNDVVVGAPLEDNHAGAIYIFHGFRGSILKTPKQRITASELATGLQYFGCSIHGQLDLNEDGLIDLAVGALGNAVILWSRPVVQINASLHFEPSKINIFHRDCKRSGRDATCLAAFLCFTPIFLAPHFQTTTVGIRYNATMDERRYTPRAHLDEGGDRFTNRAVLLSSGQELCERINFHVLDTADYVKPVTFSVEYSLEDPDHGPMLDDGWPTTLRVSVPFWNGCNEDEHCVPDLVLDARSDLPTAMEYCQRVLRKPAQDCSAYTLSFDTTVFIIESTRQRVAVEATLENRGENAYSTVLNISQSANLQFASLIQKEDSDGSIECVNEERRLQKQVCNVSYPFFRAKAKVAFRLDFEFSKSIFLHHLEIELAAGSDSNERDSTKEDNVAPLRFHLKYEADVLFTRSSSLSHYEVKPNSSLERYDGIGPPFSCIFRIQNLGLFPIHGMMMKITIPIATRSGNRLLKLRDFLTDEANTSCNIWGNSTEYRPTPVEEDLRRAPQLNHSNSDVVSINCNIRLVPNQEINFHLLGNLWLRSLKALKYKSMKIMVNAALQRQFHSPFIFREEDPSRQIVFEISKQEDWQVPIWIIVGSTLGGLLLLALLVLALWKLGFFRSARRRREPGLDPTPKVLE
UniProt P25787, sequence (P25787 whole entry): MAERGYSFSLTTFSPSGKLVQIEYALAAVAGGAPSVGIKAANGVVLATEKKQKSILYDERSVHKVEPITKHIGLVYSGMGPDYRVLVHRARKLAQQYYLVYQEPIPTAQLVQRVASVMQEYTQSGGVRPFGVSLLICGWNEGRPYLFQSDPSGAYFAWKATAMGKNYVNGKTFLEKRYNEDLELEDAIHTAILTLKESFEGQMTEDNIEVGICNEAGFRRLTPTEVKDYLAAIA
UniProt O43570, sequence (O43570 whole entry): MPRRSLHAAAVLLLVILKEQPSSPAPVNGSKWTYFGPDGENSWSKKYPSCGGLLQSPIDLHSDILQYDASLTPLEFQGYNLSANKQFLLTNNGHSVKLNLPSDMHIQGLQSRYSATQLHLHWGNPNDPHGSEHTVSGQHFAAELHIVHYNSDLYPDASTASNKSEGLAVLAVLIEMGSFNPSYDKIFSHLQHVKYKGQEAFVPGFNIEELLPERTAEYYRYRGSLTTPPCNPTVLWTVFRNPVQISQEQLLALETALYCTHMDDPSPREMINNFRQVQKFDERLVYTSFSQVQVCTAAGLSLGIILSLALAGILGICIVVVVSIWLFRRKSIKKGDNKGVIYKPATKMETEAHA
UniProt P08069, sequence (P08069 whole entry, looked up): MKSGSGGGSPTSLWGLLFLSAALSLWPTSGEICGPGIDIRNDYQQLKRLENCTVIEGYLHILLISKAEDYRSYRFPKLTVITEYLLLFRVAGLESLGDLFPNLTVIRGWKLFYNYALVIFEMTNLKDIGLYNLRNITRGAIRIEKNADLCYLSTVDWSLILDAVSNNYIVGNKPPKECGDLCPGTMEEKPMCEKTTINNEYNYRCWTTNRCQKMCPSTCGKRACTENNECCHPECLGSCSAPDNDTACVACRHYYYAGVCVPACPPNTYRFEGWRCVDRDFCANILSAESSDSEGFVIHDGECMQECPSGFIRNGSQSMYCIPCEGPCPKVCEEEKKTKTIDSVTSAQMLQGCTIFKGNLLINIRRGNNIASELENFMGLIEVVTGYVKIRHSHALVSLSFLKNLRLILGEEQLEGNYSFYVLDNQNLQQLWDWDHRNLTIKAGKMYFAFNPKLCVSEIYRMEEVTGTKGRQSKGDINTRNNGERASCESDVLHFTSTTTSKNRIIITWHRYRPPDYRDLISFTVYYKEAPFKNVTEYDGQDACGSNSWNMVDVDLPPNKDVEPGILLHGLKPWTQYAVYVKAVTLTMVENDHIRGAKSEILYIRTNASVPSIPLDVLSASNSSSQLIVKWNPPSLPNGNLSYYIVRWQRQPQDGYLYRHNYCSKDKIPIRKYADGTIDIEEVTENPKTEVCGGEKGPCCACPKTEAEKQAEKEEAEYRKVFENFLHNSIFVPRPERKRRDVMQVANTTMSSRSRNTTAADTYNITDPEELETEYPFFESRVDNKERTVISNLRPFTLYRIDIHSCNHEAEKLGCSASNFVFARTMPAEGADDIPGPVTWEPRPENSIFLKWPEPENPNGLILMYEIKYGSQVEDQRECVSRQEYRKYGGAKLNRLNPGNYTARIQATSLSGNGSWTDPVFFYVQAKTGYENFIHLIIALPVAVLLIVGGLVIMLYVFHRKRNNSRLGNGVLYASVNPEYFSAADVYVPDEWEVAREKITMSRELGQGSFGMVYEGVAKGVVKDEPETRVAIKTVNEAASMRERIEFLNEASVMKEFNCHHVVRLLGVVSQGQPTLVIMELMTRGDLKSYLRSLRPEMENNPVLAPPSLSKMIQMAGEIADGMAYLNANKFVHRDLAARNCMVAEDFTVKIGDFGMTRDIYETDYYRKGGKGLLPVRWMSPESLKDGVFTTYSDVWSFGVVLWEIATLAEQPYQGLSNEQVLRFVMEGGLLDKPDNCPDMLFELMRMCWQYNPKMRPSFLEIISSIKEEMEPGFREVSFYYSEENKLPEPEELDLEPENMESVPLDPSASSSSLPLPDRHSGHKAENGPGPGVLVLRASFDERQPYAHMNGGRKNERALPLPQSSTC
UniProt P50991, sequence (P50991 whole entry): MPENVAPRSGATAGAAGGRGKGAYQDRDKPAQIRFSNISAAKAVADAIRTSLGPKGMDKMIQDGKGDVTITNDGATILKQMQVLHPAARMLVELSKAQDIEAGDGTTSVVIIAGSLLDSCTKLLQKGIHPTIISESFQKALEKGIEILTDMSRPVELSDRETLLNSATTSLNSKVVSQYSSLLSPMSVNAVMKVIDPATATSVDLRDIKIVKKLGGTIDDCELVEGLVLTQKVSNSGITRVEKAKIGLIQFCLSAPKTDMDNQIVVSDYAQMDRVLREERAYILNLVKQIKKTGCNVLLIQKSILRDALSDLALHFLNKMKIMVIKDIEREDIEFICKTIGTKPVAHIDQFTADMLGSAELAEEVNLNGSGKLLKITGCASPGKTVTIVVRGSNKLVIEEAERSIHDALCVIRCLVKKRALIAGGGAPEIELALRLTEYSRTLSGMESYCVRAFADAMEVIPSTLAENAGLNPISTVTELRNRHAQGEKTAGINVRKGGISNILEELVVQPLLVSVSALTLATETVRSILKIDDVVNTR
UniProt Q9UJS0, sequence (Q9UJS0 whole entry): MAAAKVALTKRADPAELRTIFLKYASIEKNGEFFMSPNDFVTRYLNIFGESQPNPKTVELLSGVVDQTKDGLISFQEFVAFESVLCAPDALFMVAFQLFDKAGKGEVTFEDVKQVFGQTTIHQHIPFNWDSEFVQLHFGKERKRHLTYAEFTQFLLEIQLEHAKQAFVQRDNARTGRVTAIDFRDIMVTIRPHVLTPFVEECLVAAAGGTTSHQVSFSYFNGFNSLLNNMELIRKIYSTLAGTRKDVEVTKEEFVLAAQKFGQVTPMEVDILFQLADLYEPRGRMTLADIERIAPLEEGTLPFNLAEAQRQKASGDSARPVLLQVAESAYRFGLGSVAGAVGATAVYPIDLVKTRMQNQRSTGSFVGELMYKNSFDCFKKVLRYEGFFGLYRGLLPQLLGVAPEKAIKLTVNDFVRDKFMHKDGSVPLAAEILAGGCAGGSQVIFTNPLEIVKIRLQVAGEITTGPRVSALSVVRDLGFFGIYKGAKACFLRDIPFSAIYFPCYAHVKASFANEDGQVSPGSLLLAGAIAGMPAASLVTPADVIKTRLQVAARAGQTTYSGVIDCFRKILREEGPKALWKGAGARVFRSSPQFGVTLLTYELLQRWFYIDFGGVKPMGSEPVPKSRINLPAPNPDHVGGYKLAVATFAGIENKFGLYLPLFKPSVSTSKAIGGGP
UniProt Q99623, sequence (Q99623 whole entry): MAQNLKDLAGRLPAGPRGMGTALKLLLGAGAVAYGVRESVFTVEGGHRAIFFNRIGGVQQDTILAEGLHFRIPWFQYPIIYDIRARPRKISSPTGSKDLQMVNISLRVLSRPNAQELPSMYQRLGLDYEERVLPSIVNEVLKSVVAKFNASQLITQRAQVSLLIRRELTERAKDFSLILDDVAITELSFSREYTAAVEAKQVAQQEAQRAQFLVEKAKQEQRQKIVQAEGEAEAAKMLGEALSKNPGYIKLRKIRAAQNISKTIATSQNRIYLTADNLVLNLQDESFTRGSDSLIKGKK
Turning to “SPTAN1 (lysine site: K39) (UniProt Q13813)”, the “lysine labeling ratio R10:1” value is 2.65 (inactive).

“PA2G4 (lysine site: K288) (UniProt Q9UQ80)”: the “lysine labeling ratio R10:1” value was 0.997 (active). Next, “CLTC (lysine site: K389) (UniProt Q00610)”: 5.78 (inactive). In the case of “HNRNPL (lysine site: K269) (UniProt P14866)” it was 2.23 (inactive); in that of “Q95604 (lysine site: K145) (UniProt P10321)”, 2.39 (inactive); in that of “SLC25A13 (lysine site: K487) (UniProt Q9UJS0)”, 4.12 (inactive).

Turning to “FAT1 (lysine site: K978) (UniProt Q14517)”, the “lysine labeling ratio R10:1” value is 0.71 (active).

Consider “PGK1 (lysine site: K323) (UniProt P00558)”, for which the “lysine labeling ratio R10:1” value was 5.55 (inactive). With “CELSR2 (lysine site: K2176) (UniProt Q9HCU4)”, the “lysine labeling ratio R10:1” value is 4.05 (inactive). On to UniProt P05187 (lysine site: K262), for which the “lysine labeling ratio R10:1” value is 0.97 (active).

With “PRDX1 (lysine site: K197) (UniProt Q06830)”, the “lysine labeling ratio R10:1” value is 2.6 (inactive). In the case of “IGF1R (lysine site: K221) (UniProt P08069)” it was 1.51 (active); in that of “PRDX5 (lysine site: K146) (UniProt P30044)”, 1.62 (active); in that of “PSMA2 (lysine site: K53) (UniProt P25787)”, 2.94 (inactive). In the case of “CYR61 (lysine site: K203) (UniProt O00622)” it was 2.96 (inactive). Next, “ENO1 (lysine site: K420) (UniProt P06733)”: 2.65 (inactive). For “ACTR3 (lysine site: K42) (UniProt P61158)”, the “lysine labeling ratio R10:1” value is 1.04 (active). Next, UniProt Q9UHN6 (lysine site: K846): 1.51 (active); “DDX3X (lysine site: K491) (UniProt O00571)”: 2.59 (inactive).

Regarding UniProt P26639 (lysine site: K213), the “lysine labeling ratio R10:1” value is 0.782 (active). Next, UniProt Q9UKX5 (lysine site: K402): 0.975 (active).

As to “EEF2 (lysine site: K598) (UniProt P13639)”, the “lysine labeling ratio R10:1” value is 1.36 (active). In the case of UniProt Q15149 (lysine site: K746) it was 2.49 (inactive); in that of “CCT4 (lysine site: K531) (UniProt P50991)”, 3.03 (inactive). In the case of “LAMB1 (lysine site: K1495) (UniProt P07942)” it was 4.06 (inactive). In the case of “LMAN1 (lysine site: K87) (UniProt P49257)” it was 3.85 (inactive). Regarding “MCAM (lysine site: K119) (UniProt P43121)”, the “lysine labeling ratio R10:1” value is 11.1 (inactive). Next, “CALD1 (lysine site: K674) (UniProt Q05682)”: 2.25 (inactive); “ICAM1 (lysine site: K469) (UniProt P05362)”: 4.19 (inactive). In the case of “NUCB1 (lysine site: K302) (UniProt Q02818)” it was 2.22 (inactive). In the case of UniProt O43570 (lysine site: K279) it was 2.86 (inactive). With “IGSF3 (lysine site: K92) (UniProt O75054)”, the “lysine labeling ratio R10:1” value is 2.4 (inactive).

With “SURF4 (lysine site: K154) (UniProt O15260)”, the “lysine labeling ratio R10:1” value was 4.16 (inactive).

In the case of “MSN (lysine site: K538) (UniProt P26038)”, the “lysine labeling ratio R10:1” value was 4.98 (inactive). In the case of “DYNC1H1 (lysine site: K371) (UniProt Q14204)” it was 1.14 (active).

Consider UniProt P62805 (lysine site: K17), for which the “lysine labeling ratio R10:1” value was 2.71 (inactive). In the case of “ATAD3B (lysine site: K104) (UniProt Q5T9A4)” it was 0.547 (active). In the case of “SUB1 (lysine site: K53) (UniProt P53999)” it was 9.37 (inactive). Next, “PLXNB2 (lysine site: K1110) (UniProt O15031)”: 4.66 (inactive); UniProt Q99623 (lysine site: K218): 2.79 (inactive).

Source of the values: the supplement of paper PMC11001985.
